hcDAF12 agonist = activators of H. contortus DAF-12 nuclear receptor; AID 652067; activation, % at 6.8 µM; actives 1.4% (n = 370,000); HEK293 hcDAF-12 lit1-tk-luc reporter, luminescence; 0% DMSO, 100% Δ7-dafachronic acid;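 active = activation above the mean of all tested compounds plus 3 SD, cut at about 5.5% in these data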;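 also: 100% = response to 3 µM Δ7-dafachronic acid high control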
DAX1 inh-1 = inhibitors of human orphan nuclear receptor DAX1 (NR0B1); inhibition, % at 6.75 µM; actives 0.99% (n = 340,000); P51843; HEK293 Gal4-DAX1 luciferase reporter, luminescence;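 active = inhibition above the mean over all tested compounds plus 3 SD, cut at about 4.2% in these data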;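 also: 0% = DAX1-transfected cells with DMSO and 100% = empty-vector control cells with DMSO; inhibition shows as a rise in luminescence from relieved DAX1 repression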
AHR act = human AHR activation; P35869; AHR-responsive luciferase reporter cells, luminescence; activation, % at 5 µM; actives 2.5% (n = 320,000); AID 2796; in the data active = activation above about 47%;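 also: 0% = vehicle wells and 100% = reference agonist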
Target sequence (P35869 whole entry, looked up): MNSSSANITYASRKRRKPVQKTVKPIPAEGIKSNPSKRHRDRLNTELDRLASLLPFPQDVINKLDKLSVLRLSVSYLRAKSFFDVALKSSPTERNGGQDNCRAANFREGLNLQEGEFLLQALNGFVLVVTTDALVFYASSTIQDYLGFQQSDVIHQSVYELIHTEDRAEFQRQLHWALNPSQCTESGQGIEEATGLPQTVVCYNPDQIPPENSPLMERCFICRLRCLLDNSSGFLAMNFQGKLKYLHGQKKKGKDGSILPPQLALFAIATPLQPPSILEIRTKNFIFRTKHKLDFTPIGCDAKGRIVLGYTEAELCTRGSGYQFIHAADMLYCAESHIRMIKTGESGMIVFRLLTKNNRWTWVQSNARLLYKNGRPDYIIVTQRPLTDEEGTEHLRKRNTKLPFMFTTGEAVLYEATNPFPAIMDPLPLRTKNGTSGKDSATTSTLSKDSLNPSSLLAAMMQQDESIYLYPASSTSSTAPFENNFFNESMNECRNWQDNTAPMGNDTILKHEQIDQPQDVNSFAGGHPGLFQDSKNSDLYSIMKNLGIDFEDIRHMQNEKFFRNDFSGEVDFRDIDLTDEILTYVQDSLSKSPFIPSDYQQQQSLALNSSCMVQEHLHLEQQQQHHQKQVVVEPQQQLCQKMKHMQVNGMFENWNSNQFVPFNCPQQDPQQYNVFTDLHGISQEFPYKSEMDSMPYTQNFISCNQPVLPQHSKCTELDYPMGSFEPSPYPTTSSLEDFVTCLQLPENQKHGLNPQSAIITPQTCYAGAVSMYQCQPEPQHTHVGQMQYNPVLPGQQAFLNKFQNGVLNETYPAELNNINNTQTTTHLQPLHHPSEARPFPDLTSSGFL
ssDAF-12 act = S. stercoralis DAF-12 activation, primary screen; actives 1% (n = 370,000); HEK293 ssDAF-12/GRIP1 lit1-tk-luc reporter, luminescence; % of 3 µM dafachronic acid response; AID 652126; activation, % at 6.8 µM;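 active = activation above the mean over all tested compounds plus 3 SD, cut at about 0.9% in these data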;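 also: 0% = DMSO-only wells and 100% = 3 µM delta7-dafachronic acid wells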
hgDAF-12 ag = hgDAF-12 agonism, primary luciferase screen; activation, % at 6.8 µM; actives 1.8% (n = 370,000); AID 687014; HEK293 GAL4-hgDAF12 UAS-luciferase reporter, agonist luminescence; normalized to butyrate control;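 active = activation above a cutoff set at the mean of all screened compounds plus 3 SD, cut at about 10% in these data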;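 also: 0% = DMSO wells and 100% = sodium butyrate wells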
DAX1 inh-2 = blocks DAX1 repression of SF-1 activated StAR promoter; inhibition, % at 6.8 µM; actives 1.1% (n = 370,000); HEK293T StAR-luciferase reporter, SF-1/DAX-1 repression relief; AID 652010;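 active = inhibition above the mean over all tested compounds plus 3 SD, cut at about 3.6% in these data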;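 also: 0% = DAX-1 cells with DMSO and 100% = cells lacking DAX-1 with DMSO; higher inhibition means more luminescence from relief of DAX-1 repression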
Starred values were filed as active, the others as inactive. Most compounds without a hit are left out; they make up all but 5.7% or so of the library.

Cc1cc(N2CCCC2)ccc1/C=C1\NC(=S)N(C)C1=O was read as hcDAF12 agonist -1, DAX1 inh-1 1, AHR act 51*, ssDAF-12 act -1, hgDAF-12 ag 4 and DAX1 inh-2 0.
Screening CCOc1ccc(-c2noc(COC)n2)cc1OC returned hcDAF12 agonist 0, DAX1 inh-1 0, AHR act 11, ssDAF-12 act 4.0*, hgDAF-12 ag 2 and DAX1 inh-2 1.
For O=C(CSc1nc2ccccc2[nH]1)NCc1ccc2c(c1)OCO2 the results were hcDAF12 agonist 0, DAX1 inh-1 0, AHR act 55*, ssDAF-12 act -1, hgDAF-12 ag 0 and DAX1 inh-2 1.
For Cc1occc1C(=O)NN=C1C2CC3CC(C2)CC1C3 the results were hcDAF12 agonist 4, DAX1 inh-1 3, AHR act 6, ssDAF-12 act 1, hgDAF-12 ag 9 and DAX1 inh-2 4.0*.
For CCOc1ccccc1C(=O)NC(C(=O)Nc1cccnc1)C(C)C (centres undefined) the results were hcDAF12 agonist 0, DAX1 inh-1 0, AHR act 5, ssDAF-12 act -1, hgDAF-12 ag 1 and DAX1 inh-2 0.
For COc1ccc(CCN(Cc2cccs2)S(=O)(=O)c2ccc(C(=O)O)cc2)cc1OC the results were hcDAF12 agonist 0, DAX1 inh-1 -1, AHR act -2, ssDAF-12 act 0, hgDAF-12 ag 2 and DAX1 inh-2 0.
`O=C(COC(=O)Cc1c(Cl)cccc1Cl)Nc1ccc(OC(F)(F)F)cc1` gave hcDAF12 agonist 0, DAX1 inh-1 0, AHR act 67*, ssDAF-12 act -2, hgDAF-12 ag -2 and DAX1 inh-2 0.
Screening CC(=O)c1c(C)[nH]c(-c2ccccc2)nc1=S returned hcDAF12 agonist 5, DAX1 inh-1 -1, AHR act 66*, ssDAF-12 act 0, hgDAF-12 ag 3 and DAX1 inh-2 1.
Screening CCC(=O)Nc1cccc(NC(=O)c2cc3ccccc3o2)c1 returned hcDAF12 agonist 2, DAX1 inh-1 3, AHR act 5, ssDAF-12 act -1, hgDAF-12 ag 11* and DAX1 inh-2 3.
`O=c1[nH]nc(-c2n[nH]c(=O)o2)o1` gave hcDAF12 agonist 3, DAX1 inh-1 -2, ssDAF-12 act 0, hgDAF-12 ag -1 and DAX1 inh-2 0.
O=C(COCC(=O)N/N=C/c1ccc(F)cc1)N/N=C/c1ccc(F)cc1 was read as hcDAF12 agonist 1, DAX1 inh-1 -1, AHR act 9, ssDAF-12 act -1, hgDAF-12 ag 1 and DAX1 inh-2 0.
Screening CCc1c(C)nc(SCc2ccccn2)[nH]c1=O returned hcDAF12 agonist 2, DAX1 inh-1 -1, AHR act 4, ssDAF-12 act -1, hgDAF-12 ag 1 and DAX1 inh-2 0.
For Cn1ccnc1SCC(=O)Nc1ccccc1 the results were hcDAF12 agonist -1, DAX1 inh-1 0, AHR act 18, ssDAF-12 act -1, hgDAF-12 ag 0 and DAX1 inh-2 0.
Screening Cc1cncc(N2CCN(c3ccccn3)CC2)n1 returned hcDAF12 agonist 0, ssDAF-12 act -2, hgDAF-12 ag 1 and DAX1 inh-2 -1.
`CN1CCN(C(=O)OC2CC3CC2[C@H]2CCCCN2C3=O)CC1` (some centres undefined) gave hcDAF12 agonist -1, ssDAF-12 act -2, hgDAF-12 ag 6 and DAX1 inh-2 0.
Screening Oc1ccc(/C=N/Nc2ncnc3c2ncn3Cc2ccccc2)cc1O returned hcDAF12 agonist -2, DAX1 inh-1 0, AHR act 7, ssDAF-12 act 1.3*, hgDAF-12 ag 1 and DAX1 inh-2 0.
`COc1ccccc1N(C)S(=O)(=O)c1ccc(C(=O)NCc2ccccc2CN2CCCC2)cc1` gave hcDAF12 agonist -2, DAX1 inh-1 0, ssDAF-12 act -2, hgDAF-12 ag -4 and DAX1 inh-2 4.2*.
`O=C1N[C@@H](Cc2ccccc2)C(=O)N2[C@H]1C[C@]1([C@]34C[C@H]5C(=O)N[C@@H](Cc6ccccc6)C(=O)N5[C@H]3N(S(=O)(=O)c3ccccc3)c3ccccc34)c3ccccc3N(S(=O)(=O)c3ccccc3)[C@H]21` gave hcDAF12 agonist 1, DAX1 inh-1 0, AHR act -2, ssDAF-12 act -1, hgDAF-12 ag -1 and DAX1 inh-2 -1.
`Cc1cc(C)nc(NC(=NCCc2c[nH]c3ccccc23)NC(=O)Nc2ccccc2)n1` gave hcDAF12 agonist -1, DAX1 inh-1 -2, AHR act 52*, ssDAF-12 act -2, hgDAF-12 ag 0 and DAX1 inh-2 -2.
For CCC(C)[C@@H]1NC(=O)N(CCCN2CCCC2=O)C1=O (some centres undefined) the results were hcDAF12 agonist -2, DAX1 inh-1 0, AHR act -1, ssDAF-12 act -1, hgDAF-12 ag 1 and DAX1 inh-2 0.
`Cc1c(CC(=O)N2CCC(C(=O)O)CC2)c(=O)oc2cc3c(cc12)CCC1(CCCCC1)O3` gave hcDAF12 agonist 1, DAX1 inh-1 1, AHR act 0, ssDAF-12 act 0, hgDAF-12 ag 3 and DAX1 inh-2 -1.
Cc1ccccc1-c1nc2sc3c(c2c(=O)n1N)CCCC3 was read as hcDAF12 agonist -2, DAX1 inh-1 4.5*, AHR act 31, ssDAF-12 act -1, hgDAF-12 ag -2 and DAX1 inh-2 0.
O=C(c1ccccc1)N1CCC2CCN(S(=O)(=O)c3ccccc3)CC21 (centres undefined) was read as hcDAF12 agonist -3, ssDAF-12 act -1, hgDAF-12 ag 1 and DAX1 inh-2 -1.
`CCc1nc2c(OCCOc3ccc(F)cc3)cccn2c1N(C)C(=O)CC(C)C` gave hcDAF12 agonist -1, ssDAF-12 act -1, hgDAF-12 ag -4 and DAX1 inh-2 -1.
`COc1ccc(NC(=O)CCC(=O)N/N=C/c2ccncc2)cc1` gave hcDAF12 agonist 0, DAX1 inh-1 5.5*, AHR act -1, ssDAF-12 act -1, hgDAF-12 ag -1 and DAX1 inh-2 0.
Screening Fc1ccc(Cn2ccc(-c3cnc(-c4ccccc4)s3)n2)cc1 returned hcDAF12 agonist 2, DAX1 inh-1 0, AHR act -8, ssDAF-12 act -1, hgDAF-12 ag 4 and DAX1 inh-2 -1.
`CC1(C)SC(=S)N(/N=C/c2cccnc2)C1N(O)C(=O)Nc1ccccc1` (centres undefined) gave hcDAF12 agonist 0, DAX1 inh-1 6.2*, AHR act 0, ssDAF-12 act 0, hgDAF-12 ag -1 and DAX1 inh-2 0.
`O=C(NCc1cccs1)C1CCN(S(=O)(=O)c2cccc3cccnc23)CC1` gave hcDAF12 agonist -2, DAX1 inh-1 4.3*, AHR act -2, ssDAF-12 act -1, hgDAF-12 ag 0 and DAX1 inh-2 -1.
Screening CC(NC(=O)Cc1ccc(S(=O)(=O)N2CCOCC2)s1)c1ccc(Cl)c(Cl)c1 (centres undefined) returned hcDAF12 agonist -2, DAX1 inh-1 -1, AHR act 2, ssDAF-12 act -1, hgDAF-12 ag -3 and DAX1 inh-2 -2.
